{"source": "PubChem BioAssay", "note": "A number with no mark means an inactive call. The source made the active and inactive calls.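 How the source made its calls: active means inhibition of the reporter signal at or above 50%; inactive means inhibition below 50%.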"}
{"assay": "TLR3 IRF3 reporter activation blockers – cell-based, poly I:C stimulus, luciferase, 10K MLSCN set, primary screen (AID 602277)", "conditions": "HEK293-TLR3 RL24 IRF3 luciferase reporter, at 10 µM, active compounds read high"}
{"compound": "O=C(Cn1nc(Cc2ccncc2)c2ccccc2c1=O)N1CCN(C(=O)c2ccco2)CC1", "inhibition": "21.1%"}
{"compound": "O=C(CSc1nnnn1-c1ccc2c(c1)OCO2)NCc1cccs1", "inhibition": "-10.4%"}
{"compound": "Cc1occc1-c1nnc(SCC(=O)c2ccc(F)cc2)n1Cc1ccco1", "inhibition": "12%"}
{"compound": "CC(C)(C)NC(=O)C(c1ccco1)N(C(=O)Cn1nnc(-c2ccc(F)cc2)n1)c1ccccc1F", "note": "(stereo not given)", "inhibition": "39.7%"}
{"compound": "CCOC(=O)C(CC)Sc1nc2c(c(=O)[nH]c(=O)n2C)n1C/C=C(/C)Cl", "note": "(stereo not given)", "inhibition": "19.1%"}
{"compound": "CCN1CCN(C(=O)Cn2ncc3ccsc3c2=O)CC1", "inhibition": "26.3%"}
{"compound": "Cc1cc(N2CCOCC2)nc2ccc(NC(=O)C3CCC(C)CC3)cc12", "note": "(stereo not given)", "inhibition": "-31.3%"}
{"compound": "O=C(Nc1cccc(F)c1)C1C2C=CC3(CN(CCCN4CCOCC4)C(=O)C13)O2", "note": "(stereo not given)", "inhibition": "12.3%"}
{"compound": "C=CCn1c(=O)n(CCOC)c(=O)c2sc3ccccc3c21", "inhibition": "51% (active)"}
{"compound": "Cc1ccc(C(=O)CSc2n[nH]c(-c3ccco3)n2)cc1C", "inhibition": "10.8%"}
{"compound": "Cc1ccc(-c2cn3nc(C)c(C)nc3n2)cc1", "inhibition": "1.39%"}
{"compound": "O=C(NCCO)c1cc2ccccc2cc1O", "inhibition": "-4.78%"}
{"compound": "CCOCCCNC(=O)CS(=O)(=O)Cc1nc(-c2cccc(OC)c2)oc1C", "inhibition": "33.7%"}
{"compound": "COc1ccccc1Cn1nnc2c(=O)[nH]c(C3CCN(C(=O)c4ccccc4Cl)CC3)nc21", "inhibition": "40.2%"}
{"compound": "CCCCc1n[nH]c2c1C(=O)CC(C)(C)C2", "inhibition": "19.2%"}
{"compound": "Cc1ccc(NC(=O)c2ccco2)c(NC(=O)c2cccs2)c1", "inhibition": "16.5%"}
{"compound": "COc1ccc(NC(=O)CN2CCCCC2)cc1", "inhibition": "11.2%"}
{"compound": "CCCCP(=O)(CCCC)c1ccccc1C(=O)O", "inhibition": "21.9%"}
{"compound": "c1ccc2c(c1)CNc1ccccc1C2", "inhibition": "10.2%"}
{"compound": "Cc1ccc(NC2=NC3(CCCCC3)N=C(N)N2)c(C)c1", "inhibition": "8.58%"}
{"compound": "CCCOC(=O)c1ccc(-c2c(C)noc2-c2ccc(OC)cc2O)o1", "inhibition": "2.32%"}
{"compound": "CCOC(=O)C1CCN(Cc2ccc(OC)c(C)c2OC)CC1", "inhibition": "7.91%"}
{"compound": "CC1CCCC(C)N1C(=O)CSc1nnc(-c2cccs2)o1", "note": "(stereo not given)", "inhibition": "-68%"}
{"compound": "Cc1nc2ccccc2c2oc(C(=O)NCC3COc4ccccc4O3)cc12", "note": "(stereo not given)", "inhibition": "-3.35%"}
{"compound": "O=C(c1ccccc1-c1nc(-c2ccccc2)no1)N1CCCC1", "inhibition": "-38.1%"}
{"compound": "COc1ccc(OC)c(C(C)NC=O)c1", "note": "(stereo not given)", "inhibition": "23.1%"}
{"compound": "CCSc1ccccc1C(=O)Nc1cccc(OC)c1", "inhibition": "-15.7%"}
{"compound": "O=S(=O)(NCc1ccc(Cl)cc1)c1cnc[nH]1", "inhibition": "-18.3%"}
{"compound": "Cc1ccc2oc(=O)c3cnn(CC(=O)NCCC(C)C)c3c2c1", "inhibition": "18.2%"}
{"compound": "CCOC(=O)N1CCN(S(=O)(=O)c2ccc(OCC)c(C)c2)CC1", "inhibition": "11.9%"}
{"compound": "Cc1cc(C(F)(F)F)nn1Cc1ccc(C(=O)NCc2ccco2)o1", "inhibition": "-36.9%"}
{"compound": "CC(=O)c1c(C)oc2ccc(NS(=O)(=O)c3ccc(O)c(C(=O)O)c3)cc12", "inhibition": "19.3%"}
{"compound": "Cc1ccc(S(=O)(=O)NC(=O)c2cc(C)n(CCCn3ccnc3)c2C)cc1", "inhibition": "13.5%"}
{"compound": "CC(C)(O)C1=NOC(c2ccccc2)C1", "note": "(stereo not given)", "inhibition": "22.8%"}
{"compound": "Cc1ccc(C(C(=O)NC2CCCCC2)N(C(=O)c2csnn2)C2CCCC2)o1", "note": "(stereo not given)", "inhibition": "47.6%"}
{"compound": "COCCNC(=O)CC(NS(=O)(=O)c1ccc(NC(C)=O)cc1)C(C)C", "note": "(stereo not given)", "inhibition": "25.9%"}
{"compound": "COc1ccccc1CN1CC(C(=O)NCc2cccnc2)CC1=O", "note": "(stereo not given)", "inhibition": "29.2%"}
{"compound": "O=C(NC1=NCCS1)NC12CC3CC(CC(C3)C1)C2", "inhibition": "12.2%"}
{"compound": "CCc1nnc(NC(=O)C2CC(=O)N(Cc3ccco3)C2)s1", "note": "(stereo not given)", "inhibition": "22.1%"}
{"compound": "Cc1ccc2c(c1)nnn2C1CCN(C(=O)NC23CC4CC(CC(C4)C2)C3)CC1", "inhibition": "22.5%"}
